Results taken from PubChem BioAssay (NCATS).
Records with an inconclusive call do not appear. Calls of active or inactive are those of the source. Calls come from the whole dose curve; as a rule, active = well fitted cell-killing curve with a large enough effect; inconclusive = small, poorly fitted or top-dose-only effect, or effect the other way; inactive = flat fitted curve, though single readings scatter.

Assays:
Test in all cases: Primary qHTS to identify gynecologic anti-cancer compounds using libraries of approved drugs and bioactive compounds (AID 1345084); note: nearly all actives have a fitted effect of over 55% in size
Settings in all cases: Gynecologic cancer cell panel viability, ATPlite luminescence, 48 h; series mostly up to 57.5 µM
OV90 = tested on: OV90
In short: (§1)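 Measured: luminescence after ATPlite addition (15 min, RT). Exposure: 48 h, 37 C, 5% CO2.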

PA-1 = tested on: PA-1
In short: as §1

Tov-21-G = tested on: Tov-21-G
In short: as §1

Tov112D = tested on: Tov112D
In short: as §1
% is set by controls: 0 for no effect and ±100 for the full control effect.

O=C(O)c1cnn(-c2nc3cc(OC(F)(F)F)c(Cl)cc3[nH]2)c1
inactive: Potency (OV90) | Potency (PA-1) | Potency (Tov-21-G) | Potency (Tov112D)

O=C(/C=C/c1c(C(=O)O)[nH]c2cc(Cl)cc(Cl)c12)Nc1ccccc1
inactive: Potency (OV90) | Potency (PA-1) | Potency (Tov-21-G) | Potency (Tov112D)

CC(=O)OCC1=C[C@H](O)[C@@H]2C(C(=O)O)=CO[C@@H](O[C@@H]3O[C@H](CO)[C@@H](O)[C@H](O)[C@H]3O)[C@H]12
inactive: Potency (OV90) | Potency (PA-1) | Potency (Tov-21-G) | Potency (Tov112D)

Cc1cc(N2CCCCC2)nc2ccccc12
inactive: Potency (OV90) | Potency (PA-1) | Potency (Tov-21-G) | Potency (Tov112D)

CCc1c(CC(N)=O)c2cc(OCCCP(=O)(O)O)ccc2n1Cc1ccccc1
inactive: Potency (OV90) | Potency (PA-1) | Potency (Tov-21-G) | Potency (Tov112D)

C[C@@H]1O[C@@H](OC[C@H]2O[C@@H](OCC3CCC4CC3C4(C)C)[C@H](O)[C@@H](O)[C@@H]2O)[C@H](O)[C@H](O)[C@H]1O (stereo not given in full)
inactive: Potency (OV90) | Potency (PA-1) | Potency (Tov-21-G) | Potency (Tov112D)

CCC(C)C(=O)O[C@@H]1[C@@H](O)[C@@H](O[C@H]2O[C@H](CO)[C@@H](O)[C@H](O)[C@H]2O)O[C@H](CO)[C@H]1O (stereo not given in full)
inactive: Potency (OV90) | Potency (PA-1) | Potency (Tov-21-G) | Potency (Tov112D)

C=C1CCC2C(C)(C)C(O)CCC2(C)C1CCC(C)CCOC(=O)CCC(=O)O (stereo not given)
inactive: Potency (OV90) | Potency (PA-1) | Potency (Tov-21-G) | Potency (Tov112D)

C[C@@H]1O[C@@H](O[C@@H]2[C@@H](O)[C@H](O[C@@H]3[C@@H](O)[C@@H](O)[C@H](O[C@H]4[C@H](OC(=O)[C@]56CCC(C)(C)C[C@H]5C5=CCC7[C@@]8(C)C[C@H](O)[C@H](O[C@@H]9O[C@@H](C)[C@H](O)[C@@H](O)[C@H]9O)[C@@](C)(CO)C8CC[C@@]7(C)[C@]5(C)C[C@H]6O)O[C@H](C)[C@H](O)[C@@H]4O)O[C@H]3C)OC[C@H]2O)[C@H](O)[C@H](O)[C@H]1O (stereo not given in full)
inactive: activity change, negative = cytotoxicity (OV90) 4.8% [at 6.55 µM] | activity change, negative = cytotoxicity (PA-1) 7.81% [at 6.55 µM] | activity change, negative = cytotoxicity (Tov-21-G) -0.124% [at 6.55 µM] | activity change, negative = cytotoxicity (Tov112D) 9.68% [at 6.55 µM]

Cc1nnc(C(C)C)n1C1CC2CCC(C1)N2CC[C@H](NC(=O)C1CCC(F)(F)CC1)c1ccccc1 (stereo not given in full)
inactive: Potency (OV90) | Potency (PA-1) | Potency (Tov-21-G) | Potency (Tov112D)

COc1cc(/C=C/CO)ccc1O[C@@H]1O[C@H](CO)[C@@H](O)[C@H](O)[C@H]1O
inactive: Potency (OV90) | Potency (PA-1) | Potency (Tov-21-G) | Potency (Tov112D)

COC(=O)C1=COC(OC2OC(CO)C(O)C(O)C2O)C2C1CC(OC(=O)C(O)CC(=O)O)C2C (stereo not given)
inactive: Potency (OV90) | Potency (PA-1) | Potency (Tov-21-G) | Potency (Tov112D)

O=C1N(CC2CCCCN2)CCN1c1ccccc1 (stereo not given)
inactive: Potency (OV90) | Potency (PA-1) | Potency (Tov-21-G) | Potency (Tov112D)

COc1ccc(C(OC2OC(CO)C(O)C(O)C2O)C(C)O)cc1 (stereo not given)
inactive: Potency (OV90) | Potency (PA-1) | Potency (Tov-21-G) | Potency (Tov112D)

CC1(C)CCCC2(C)C3=C(C(=O)OC3O)C(O)CC12 (stereo not given)
inactive: Potency (OV90) | Potency (PA-1) | Potency (Tov-21-G) | Potency (Tov112D)

COc1cc(C)c(C(=O)O[C@H]2[C@@H](O)[C@H](n3ccc(=O)[nH]c3=O)O[C@@H]2CO)c(OC)c1
inactive: Potency (OV90) | Potency (PA-1) | Potency (Tov-21-G) | Potency (Tov112D)

COc1ccc(C(=O)O[C@H]2CC(C)=CC[C@@]3(C)[C@@H](OC(C)=O)C[C@@](O)(C(C)C)[C@H]23)cc1
inactive: Potency (OV90) | Potency (PA-1) | Potency (Tov-21-G) | Potency (Tov112D)

O=S(=O)(NC1CCNCC1)c1cc(S(=O)(=O)c2ccccc2)ccc1C(F)(F)F
inactive: Potency (OV90) | Potency (PA-1) | Potency (Tov-21-G) | Potency (Tov112D)

CC(C(=O)O)C1CCC2(C)C3C(=O)C=C4C(CCC(=O)C4(C)C)C3(C)CCC12C (stereo not given)
inactive: Potency (OV90) | Potency (PA-1) | Potency (Tov-21-G) | Potency (Tov112D)

COc1cc(/C=C/C(=O)O[C@H]2[C@H](O)[C@@H](CO)O[C@@]2(CO)O[C@H]2O[C@H](COC(=O)c3ccc(O)cc3)[C@@H](O)[C@H](O)[C@H]2O)cc(OC)c1OC
inactive: Potency (OV90) | Potency (PA-1) | Potency (Tov-21-G) | Potency (Tov112D)

COc1cc(/C=C/C(=O)OC(C)(C)C(OC2OC(CO)C(O)C(O)C2O)C(=O)OCc2ccc(OC3OC(CO)C(O)C(O)C3O)cc2)ccc1O (stereo not given)
inactive: Potency (OV90) | Potency (PA-1) | Potency (Tov-21-G) | Potency (Tov112D)

C=CC(C)(C)O[C@@H]1O[C@H](CO[C@@H]2OC[C@](O)(CO)[C@H]2O)[C@@H](O)[C@H](O)[C@H]1O
inactive: Potency (OV90) | Potency (PA-1) | Potency (Tov-21-G) | Potency (Tov112D)

CCOC(=O)N1CCC(NCCNC(=O)c2ccccc2C)CC1
inactive: Potency (OV90) | Potency (PA-1) | Potency (Tov-21-G) | Potency (Tov112D)

CCCCN(CCCC)C(=O)CN1C[C@H](c2ccc3c(c2)OCO3)[C@@H](C(=O)O)[C@@H]1c1ccc(OC)cc1
inactive: Potency (OV90) | Potency (PA-1) | Potency (Tov-21-G) | Potency (Tov112D)

CNC(=O)O[C@H]1COc2ccc(N3CCN(C4COC4)CC3)cc2[C@@H]1NC(=O)c1ccc(F)cc1
inactive: Potency (OV90) | Potency (PA-1) | Potency (Tov-21-G) | Potency (Tov112D)
